Shown are actives, neighbours in structure and some others; about 8.1% of the full set was active somewhere.
MITF inhib = MITF inhibition | TRPM1 promoter luciferase, luminescence, 24 h | inhibition, % (test concentration not listed) | hit rate 0.28% among 37,000 | AID 2240; in the data active = inhibition above about 85%; inconclusive = no clear call, values can overlap the other calls; inactive = below about 68%;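 note: human melanocyte line stably carrying TRPM1 promoter luciferase reporter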
Shh pathway inh = blocks Sonic Hedgehog signaling; inhibition, % (concentration not given with the values); Shh-LIGHT2 Gli-luciferase reporter, 30 h; hit rate 2.1% among 22,000;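 active = mean inhibition across valid replicates above about 65%, limit read from the data; inconclusive = mean under the limit, yet half or more replicates past it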;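 note: pathway switched on by Shh-conditioned medium diluted 1 in 25 in low serum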
PD-1 reversal = reversal of PD-1 mediated T-cell inhibition | primary human CD4 T cells, PD-L1 beads, CellTiter-Glo 96 h | activation, % (no concentration beside the values) | 29,000 tested, under 10 active | AID 2316; call rule not given here;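 note: 0% = median vehicle wells and 100% = positive control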
NOMO-1 viab = STK33 inhibitor candidate reducing NOMO-1 cell viability. NOMO-1 AML viability, CellTiter-Glo luminescence, 72 h. inhibition, % (concentration not given with the values). hit rate 7.5% among 37,000. AID 2330; in the data active = inhibition above about 80%; inconclusive = no clear call, values can overlap the other calls
Numbers without * were called inactive; ? = inconclusive; nt = no result shown.

SMILES	MITF inhib	Shh pathway inh	PD-1 reversal	NOMO-1 viab
CN1CCN(CC(=O)Nc2ccc(Br)cc2C(=O)c2ccccc2)CC1	-13	nt	-2	53
CC(C)(C)NC[C@H](O)COc1cccc2[nH]c(C#N)cc12	-7	8	9	1
Cc1cc(OCC(=O)N(C)C)c2c3c(c(=O)oc2c1)CCCC3	-4	nt	-1	-6
C/C=C/[C@@H]1[C@H]2C[C@@H](C)CC[C@@H]2C(C)=C[C@H]1C(=O)c1c(O)c(-c2ccc(O)cc2)c[nH]c1=O	20	-9	-1	52
COC1CC(OC2C(C)OC(OC3C(C)OC(OC4C(C)OC(O[C@H]5CC[C@@]6(C)C(=CC[C@]7(O)C6CC(OC(=O)c6ccccc6)[C@@]6(C)[C@]7(O)CC[C@@]6(O)C(C)=O)C5)CC4OC)CC3OC)CC2OC)OC(C)C1O (some centres undefined)	35	-48	-4	120*
CC1(C)C(C(=O)Nc2nccs2)C1(C)C	-3	-30	-2	11
COc1ccccc1OCCCn1cc(C(=O)c2ccccc2)c2ccccc21	9	nt	nt	0
CCC(C)C1NC(=O)C2CCCN2C(=O)C(CC(C)C)OC(=O)CCNC(=O)C(C)N(C)C(=O)C(C(C)C)N(C)C1=O (centres undefined)	-47	58	0	106*
CC(C)(C)c1cc(C=C(C#N)C#N)cc(Br)c1O	78	88*	0	57
OC[C@H]1O[C@@H](Oc2ccc(/C=C/c3cc(O)cc(O)c3)cc2O)[C@H](O)[C@@H](O)[C@@H]1O	nt	-18	nt	nt
O=C1NC(=O)C(=Cc2cn(Cc3ccccc3)c3ccccc23)C(=O)N1	-1	-8	-2	126*
Cc1cc(OC(=O)N(C)C)cc(=O)n1C	-28	-6	0	17
CC(C)(CN)CNc1ccc([N+](=O)[O-])c2cccnc12	20	nt	nt	73
C=C(CO)C(=O)O[C@H]1C/C(C)=C\CC/C(CO)=C\[C@H]2OC(=O)C(=C)[C@H]12	-15	7	-18	122*
COc1cc(C)c(Oc2cc(C)cc(O)c2)c(O)c1	9	-7	2	-4
CCN1C[C@]2(C)CC[C@H](O)[C@@]34C2[C@H](OC)C([C@@H]13)[C@@]1(O)C[C@H](OC)[C@H]2C[C@@H]4[C@@H]1[C@H]2O	26	-4	-9	107*
CCOC(=O)c1c(C)n(Cc2ccccc2)c2ccc(OCC(O)CNC(C)(C)C)cc12 (centres undefined)	58	61	-7	117*
C=CCC1(NCCc2ccccc2)CCCCC1	-20	nt	-2	14
C=C1C(=O)O[C@@H]2[C@H]3C(=C)[C@@H](O)C[C@H]3C(=C)C[C@@H](O)[C@@H]12	-3	-10	-5	113*
O=c1cccc2n1C[C@H]1CNCC2C1	7	-36	nt	6
Cc1ccc(S(=O)(=O)N2CCCCC2)cc1C(=O)Oc1cccc2cccnc12	-28	-14	1	116*
CCOC(=O)C1=NN(c2ccc(C)cc2)C2c3cccc4cccc(c34)C12 (centres undefined)	-62	nt	0	22
CCOC(=O)c1c(C)n(C2CCCCC2)c2ccc(O)cc12	-1	23	0	25
CO[C@H]1[C@H](O)[C@@H](O[C@H]2CC[C@]3(C=O)C4CC[C@]5(C)[C@@H](C6=CC(=O)OC6)CC[C@]5(O)C4CC[C@@H]3C2)O[C@@H](C)[C@@H]1O (some centres undefined)	29	-53	nt	112*
COc1ccc(CC2C(=O)OCC2Cc2ccc3c(c2)OCO3)cc1OC (centres undefined)	7	12	2	8
SMILES	MITF inhib	Shh pathway inh	PD-1 reversal	NOMO-1 viab
CC(C)c1cc2c(cc1O)[C@@]1(C)C[C@@H](O)CC(C)(C)C1CC2 (some centres undefined)	-4	-21	-1	103*
C[C@]12CC[C@H]3[C@@H](CC[C@]4(O)C[C@@H](O)CC[C@]34C=O)[C@@]1(O)CC[C@@H]2C1=CC(=O)OC1	32	-40	nt	115*
O=C1NC(=O)N(c2ccccc2)C(=O)/C1=C/c1ccco1	3	nt	-3	136*
N#CC(C#N)=Cc1cc(O)c(O)c(O)c1	-10	42	0	45
C=CCN1CCc2cccc3c2[C@H]1Cc1ccc(O)c(O)c1-3	-9	-17	nt	114*
COc1ccc2c(c1OC)C(=O)O[C@@H]2[C@@H]1c2cc3c(cc2CCN1C)OCO3	-9	-2	nt	-27
COC[C@H]([C@@H](O)[C@@H](O)C(=O)NCC[C@@H](C)c1nc(/C=C/C[C@H]2OC3(C[C@H](O)[C@H]2C)OC([C@@H](C[C@@H](O)[C@@H](C)[C@@H](O)[C@@H](C)/C=C(C)/C(C)=C/C=C/C(C)=C\C#N)OC)[C@@H](OP(=O)(O)O)C3(C)C)co1)N(C)C (some centres undefined)	65	105*	-42	139*
